High-throughput results from PubChem BioAssay.
HIF-2a inh: inhibitors of HIF-2a; 786-0 RCC cells HIF-2a reporter, luciferase luminescence, overnight; inhibition, % at 18.8 µM; 360,000 compounds, 0.72% hits; AID 624352;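 active means inhibition of the luminescence signal of 40% or more relative to plate controls, in a single-dose primary screen at 18.75 µM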
TRPM1 prom inh: inhibitors of MITF-driven TRPM1 promoter in melanoma cells. 330,000 compounds, 0.83% hits. inhibition, % at 12.5 µM. SK-MEL-5 TRPM1 promoter luciferase, 24 h;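 active means mean inhibition across replicates of 60% or more, whatever share of single replicates reaches that level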
ABHD5-PLIN5 inh: inhibitors of human ABHD5-perilipin-5 interaction | inhibition, % at 4 µM | Q00G26+Q8WTS1 | Split G. princeps luciferase complementation, luminescence, 4 h | AID 602281 | 360,000 compounds, 0.78% hits;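 active means inhibition above the mean inhibition across every tested compound plus 3 SD, cut at about 22% in these data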
Target sequence (Q00G26 whole entry, looked up): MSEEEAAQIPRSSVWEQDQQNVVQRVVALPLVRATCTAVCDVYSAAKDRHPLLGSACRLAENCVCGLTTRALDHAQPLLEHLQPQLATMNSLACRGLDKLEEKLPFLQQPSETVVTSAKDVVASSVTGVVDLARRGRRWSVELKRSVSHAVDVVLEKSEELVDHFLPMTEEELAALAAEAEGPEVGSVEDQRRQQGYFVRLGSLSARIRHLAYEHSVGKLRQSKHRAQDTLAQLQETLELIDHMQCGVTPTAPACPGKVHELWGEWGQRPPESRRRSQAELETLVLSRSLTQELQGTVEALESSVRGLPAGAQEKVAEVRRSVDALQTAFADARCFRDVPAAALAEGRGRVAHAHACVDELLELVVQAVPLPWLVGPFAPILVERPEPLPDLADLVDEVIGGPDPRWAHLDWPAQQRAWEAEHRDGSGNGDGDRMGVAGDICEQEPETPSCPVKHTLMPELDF
Target sequence (Q8WTS1 whole entry, looked up): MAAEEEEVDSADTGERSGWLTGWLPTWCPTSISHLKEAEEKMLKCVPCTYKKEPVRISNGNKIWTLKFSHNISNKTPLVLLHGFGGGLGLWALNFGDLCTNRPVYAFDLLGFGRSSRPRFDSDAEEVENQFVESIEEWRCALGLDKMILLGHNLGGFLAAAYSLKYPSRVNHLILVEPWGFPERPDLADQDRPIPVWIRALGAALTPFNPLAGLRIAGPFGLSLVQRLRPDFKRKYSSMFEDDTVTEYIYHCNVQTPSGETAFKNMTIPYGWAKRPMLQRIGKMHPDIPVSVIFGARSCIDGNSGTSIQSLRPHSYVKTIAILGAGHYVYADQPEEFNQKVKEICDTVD
CF NFkB inh: cystic fibrosis NF-kB activation inhibition; 360,000 compounds, 0.86% hits; inhibition, % at 5 µM; KKLEB NF-kB-GFP reporter, PAF-induced, GFP fluorescence overnight;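 active means at least 50% inhibition at 5 µM, scaled per plate between neutral and stimulator controls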;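 further: PAF is a Pseudomonas aeruginosa culture filtrate used as stimulus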
KKLEB tox: reduces viability of KKLEB cystic fibrosis airway cells; activity change (cytotoxicity), % at 5 µM; KKLEB CF airway cells viability, ATPlite luminescence, overnight; active compounds read low; cells stimulated with P. aeruginosa culture filtrate; 360,000 compounds, 0.36% hits;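 active means corrected activity change at or below -50% at 5 µM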
Peg3 prom inh: reduces Peg3 promoter-driven luciferase expression in HeLa; HeLa PEG-Prom luciferase reporter, luminescence, overnight; 360,000 compounds, 1.7% hits; inhibition, % at 20 µM;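 active means inhibition of at least 50% at 20 µM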
CF NFkB inh conf: CF NF-kB inhibition confirmation, single concentration; shares compounds with CF NFkB inh; KKLEB CF airway cells, PAF-induced NF-kB-GFP fluorescence, overnight; inhibition, % at 5 µM; 1,300 compounds, 64% hits; in the data active means inhibition above about 40%;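 further: stimulus PAF is a Pseudomonas aeruginosa filtrate and not platelet activating factor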
Each line names hits and unclear results; the compound was inactive in the other large screens (follow-up assays come after a bar, where shown); ! = repeats disagree. A selection: hits, their analogues and other compounds. The true share with any hit is near 3%.

CC(C)(CO)CNc1ccn2nccc2n1	CF NFkB inh 52.6 (no result: TRPM1 prom inh) | CF NFkB inh conf 60.5
Clc1ccc(CSc2nnc(-c3ccncc3)o2)cc1	CF NFkB inh 70.4 | CF NFkB inh conf 61.6
CCCCN1C(=O)C(CC(=O)NCc2ccco2)CC(C(=O)N(C(C)C)C(C)C)=C1C (stereo not given)	none (no result: TRPM1 prom inh)
O=[N+]([O-])c1cccc(NC(=S)Nc2nc(-c3ccccc3Cl)cs2)c1	CF NFkB inh 50 | CF NFkB inh conf 67
CCCNC(=O)C1(C)CCN(Cc2cc(-c3ccccc3)on2)C1 (stereo not given)	none (no result: TRPM1 prom inh)
CN(Cc1ccccc1)Cc1c(O)ccc2ccccc12	none
COC(=O)N1C(=O)[C@@](c2ccc(OC)cc2)(C(C)C)N1C(=O)OC	CF NFkB inh 69 | CF NFkB inh conf 57
Cc1c(C(=O)N2CCC(Cc3ccccc3)CC2)cccc1[N+](=O)[O-]	CF NFkB inh 51.2 | CF NFkB inh conf 43.1
CCCN1C2CCCC1CC(NC(=O)c1cc(OC)cc(OC)c1)C2 (stereo not given)	none
COc1cccc(C(=O)N2C(C(C)C)COc3cc(Br)ccc3S2(=O)=O)c1 (stereo not given)	CF NFkB inh 50.5 (no result: TRPM1 prom inh) | CF NFkB inh conf 55.0
O=C(Cn1nc(C(=O)O)c2ccccc2c1=O)Nc1ccccc1C(F)(F)F	none
COc1ccc(CNc2nn3c(-c4cccc(C(=O)N(C)C)c4)cnc3s2)cc1	CF NFkB inh 84.0, Peg3 prom inh 56.1 (no result: TRPM1 prom inh) | CF NFkB inh conf 90.7
CC1(C)C2CCC1(CS(=O)(=O)N1CCN(c3ccc(F)cc3)CC1)C(=O)C2 (stereo not given)	none
CCOc1ccc(-c2cc(C(=O)N3CCN(C)CC3)c3ccccc3n2)cc1	none
CCOc1cc(/C=N\NC(=O)c2ccc(NC(=O)CC)cc2)ccc1OC(=O)c1ccccc1	CF NFkB inh 51, Peg3 prom inh 71 | CF NFkB inh conf inactive
Cc1ccc(F)c([C@H]2C3C=CCC(c4ccccc4)C3C(=O)N2Cc2ccccc2)c1 (stereo not given in full)	CF NFkB inh 63 | CF NFkB inh conf inactive
COc1cc2c(c(OC)c1OC)-c1ccc(NCc3ccccc3)c(=O)cc1C(NC(C)=O)CC2 (stereo not given)	CF NFkB inh 63.6 (no result: TRPM1 prom inh) | CF NFkB inh conf 86.6
CC1CCN(CC(=O)Nc2ccc(S(=O)(=O)N3CCC(C)CC3)cc2)CC1	none
CC(NC(=O)OCc1ccccc1)C(=O)Oc1cc2oc(=O)cc(-c3ccccc3)c2cc1Cl (stereo not given)	CF NFkB inh 62.6 | CF NFkB inh conf 92.8
N#C/C(=C/c1ccc(N2CCCCC2)o1)C(=O)Nc1ccc(Cl)cc1	none
CCCCn1c(SCC(=O)NCc2ccco2)nnc1-c1ccco1	none
COc1ccc(-c2cnc3c(NC=O)cc(-c4ccccc4OC)cn23)cc1OC	CF NFkB inh 64.7 (no result: TRPM1 prom inh) | CF NFkB inh conf 90.8
COC(=O)c1ccc2nc(NC(=O)CCS(=O)(=O)c3ccccc3)sc2c1	CF NFkB inh 58 | CF NFkB inh conf inactive
COc1ccc(-c2noc(CNC(=O)c3ccc4c(c3)OCO4)n2)cc1OC	none
CC(C)(C)S(=O)N1Cc2cc(C(=O)NCc3ccc4c(c3)OCO4)nc(-c3cccc(-c4ccccc4)c3)c2[C@@H]1CCO (stereo not given in full)	none (no result: TRPM1 prom inh)
COc1ccc(-c2cncnc2-c2ccc(OC)cc2O)cc1	CF NFkB inh 61.9 | CF NFkB inh conf 82.9
c1ccc(CNc2ncnc3ccccc23)cc1	CF NFkB inh 50! | CF NFkB inh conf 41
N#CC(C#N)=C1SC(=Nc2ccccc2)C(=Nc2ccccc2)N1c1ccccc1	CF NFkB inh 67, Peg3 prom inh 89 | CF NFkB inh conf 79
CCC[n+]1c(C)sc2c3c(ccc21)CCCC3	TRPM1 prom inh 67.4, CF NFkB inh 58.5 | CF NFkB inh conf inactive
O=C(/C=C/c1cccc([N+](=O)[O-])c1)n1cnc2ccccc21	TRPM1 prom inh 67, ABHD5-PLIN5 inh 23, CF NFkB inh 82, Peg3 prom inh 100 | CF NFkB inh conf 67
COc1ccccc1N1C(=O)C2C(C(=O)c3ccccc3)=NN(c3ccccc3OC)C2C1=O (stereo not given)	none
c1cncc(-c2ccc3ncnc(NCc4ccc5c(c4)OCO5)c3c2)c1	CF NFkB inh 55 | CF NFkB inh conf 65
Nc1c(OS(=O)(=O)c2ccccc2)cccc1OS(=O)(=O)c1ccccc1	none (no result: TRPM1 prom inh)
CC1(C)SC2c3ccccc3C(=O)N2[C@@H]1C(=O)O (stereo not given in full)	none (no result: TRPM1 prom inh)
CCOC(=O)c1c(NC(=O)COC(=O)c2cccc([N+](=O)[O-])c2)sc(C(=O)N(C)C)c1C	none (no result: TRPM1 prom inh)
C[C@@H]1CN([C@H](C)CO)C(=O)c2cc(NC(=O)Nc3ccc(C(F)(F)F)cc3)ccc2O[C@H]1CN(C)S(=O)(=O)c1ccccc1	CF NFkB inh 57 | CF NFkB inh conf 57
CCn1cnc2c(Nc3cc(F)cc(F)c3)nc(C#N)nc21	none
COc1cccc(OC)c1C(=O)OCC(=O)NC1CCCCCC1	none
COc1cccc(-c2ccc3ncnc(NCc4cccs4)c3c2)c1	CF NFkB inh 61 | CF NFkB inh conf 85
Oc1ccc(Br)cc1-c1nc2cnccn2c1NC1CCCC1	CF NFkB inh 80 | CF NFkB inh conf 90
COc1cccc(SCc2noc(C(=O)NC(C)C)c2C(=O)NC(C)C)c1	none
C[C@H]1Cn2cnc(C(=O)Nc3cccc(Cl)c3)c2C(=O)N1	CF NFkB inh 62 (no result: TRPM1 prom inh) | CF NFkB inh conf 91
COc1ccc(C(=O)N[C@H](C(=O)Nc2nc3ccccc3[nH]2)C(C)C)cc1	CF NFkB inh 55 | CF NFkB inh conf 78
CCOc1ccc(CCN2C(=S)N([C@@H](CC(C)C)CN3CCCC3CN3C(=S)NC[C@@H]3CC(C)C)C[C@@H]2Cc2ccc(O)cc2)cc1 (stereo not given in full)	CF NFkB inh 52.6 | CF NFkB inh conf 62.5
CCCCc1ccc(NC(=O)CSc2nnc(C)c(=O)n2N)cc1	none
Cc1ncc(CO)c2c1Oc1nc(-c3ccccc3)nc(SCC(=O)N3CCCCC3)c1C2	CF NFkB inh 85, Peg3 prom inh 64 | CF NFkB inh conf inactive
Cc1ncc(CO)c2c1Oc1nc(-c3ccccc3F)nc(SCC(=O)N(C)c3ccccc3)c1C2	CF NFkB inh 94, Peg3 prom inh 85 | CF NFkB inh conf 96
Cc1ccc(NC(=O)CSc2ncnc3ccccc23)cc1S(=O)(=O)N1CCOCC1	CF NFkB inh 56 | CF NFkB inh conf 73
